Experimental findings from PubChem BioAssay (NCATS) are described below.

Results filed as inconclusive are left out. Calls of active or inactive are those of the source. Calls follow the shape of the dose curve; as a rule, active = well fitted curve in the direction sought with a large enough effect; inconclusive = small, poorly fitted or top-dose-only effect, or another doubt; inactive = no such curve, though single readings can be large; an effect the other way counts as inactive or inconclusive.

Assay [1] can be described thus: Confirmatory screen GU Rhodamine qHTS for Zika virus inhibitors qHTS (AID 1347157). Also: nearly all actives have a fitted effect of over 70% in size. Also: potency is read from the fitted curve at half-maximal effect. The conditions noted are these: purified enzyme assay, Rhodamine110 substrate fluorescence, 15 min; series mostly up to 114 µM. A digest of the protocol:
(§1)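 Percent inhibition came from the 15-min rise in Rhodamine110 fluorescence (1.5 microM substrate, ~15% conversion), normalized to no-inhibitor and no-enzyme wells and Hill-fitted. Unlinked protease, 25 nM, pH 8.0 Tris buffer; compounds up to 114 microM, 15-min preincubation.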
For orientation: In qHTS, concentration-response curves come from the screen itself.

The test system of assay [2] is Zika virus NS2B-NS3 protease (unlinked complex). Kind of assay: Primary screen GU Rhodamine qHTS for Zika virus inhibitors: Unlinked NS2B-NS3 protease assay (AID 1347159). Also: nearly all actives have a fitted effect of over 60% in size. Also: potency is read from the fitted curve at half-maximal effect. The conditions noted are these: Recombinant ZIKV NS2B-NS3 protease, Rhodamine110 substrate fluorescence; series mostly up to 107 µM. A digest of the protocol: as §1
Assay [3] has as its system Zika virus NS2B-NS3 protease (linked construct). In words: Primary screen NINDS Rhodamine qHTS for Zika virus inhibitors (AID 1347160). Also: nearly all actives have a fitted effect of over 55% in size. Also: potency is read from the fitted curve at half-maximal effect. Conditions: purified NS2B-NS3 protease, Rhodamine110 substrate fluorescence; series mostly up to 57.1 µM. A digest of the protocol: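 Rhodamine110-peptide cleavage (1.5 µM substrate) by 25 nM linked NS2B-NS3 enzyme at pH 8.0 (Tris, Tween 20), after 15 min RT preincubation with compounds; 15-min fluorescence change normalized to controls and Hill-fitted.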

Assay [4] in a line: Confirmatory screen NINDS Rhodamine qHTS for Zika virus inhibitors (AID 1347161). Also: nearly all actives have a fitted effect of over 60% in size. Also: potency is read from the fitted curve at half-maximal effect. Conditions: purified enzyme assay, Rhodamine110 substrate fluorescence, 15 min; series mostly up to 114 µM. The method, boiled down: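 Kinetic fluorescence (Ex 480 nm, Em 540 nm) over 15 min with 1.5 microM Rhodamine110 peptide and 25 nM linked protease.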
In assay [5] the test system is Zika virus NS2B-NS3 protease. Kind of assay: Primary screen GU AMC qHTS for Zika virus inhibitors (AID 1347154). Also: nearly all actives have a fitted effect of over 70% in size. Also: potency is read from the fitted curve at half-maximal effect. The conditions noted are these: Zika NS2B-NS3 unlinked protease, AMC fluorogenic substrate; series mostly up to 54.1 µM. The method, boiled down: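 Fluorogenic AMC-substrate cleavage by noncovalent NS2B-NS3 protease complex (25 nM, pH 8.0 Tris buffer with Tween 20) followed for 15 minutes at room temperature (~20% conversion). Percent inhibition from ex340/em450 signal change, fitted by 4-parameter Hill equation.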

Assay [6] relates to Zika virus NS2B-NS3 protease (linked construct). Kind of assay: Confirmatory screen NINDS AMC qHTS for Zika virus inhibitors (AID 1347152). Also: nearly all actives have a fitted effect of over 70% in size. Also: potency is read from the fitted curve at half-maximal effect. The conditions noted are these: Purified linked NS2B-NS3, AMC substrate fluorescence; series mostly up to 56.6 µM. A digest of the protocol:
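In this dose-response qHTS, AMC release from 10 microM Bz-Nle-KRR-AMC by 1 nM linked protease is measured over 15 minutes (about 20% conversion) at pH 8.0. Percent inhibition is fitted to a 4-parameter Hill curve.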

For assay [7], the system named is Zika virus NS2B-NS3 protease (unlinked complex). Kind of assay: Confirmatory screen GU AMC qHTS for Zika virus inhibitors (AID 1347153). Also: nearly all actives have a fitted effect of over 70% in size. The conditions noted are these: Recombinant NS2B-NS3 protease, AMC substrate fluorescence; series mostly up to 111 µM. A digest of the protocol: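 Compounds were preincubated 15 min at room temperature with 25 nM noncovalent NS2B-NS3 protease at pH 8.0; AMC substrate added at 10 microM and 15-min fluorescence gain (340/450 nm) converted to percent inhibition, fitted 4-parameter.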

Assay [8] concerns Zika virus NS2B-NS3 protease (linked). Kind of assay: 384 well plate NINDS AMC confirmatory qHTS for Zika virus inhibitors (AID 1347163). Also: nearly all actives have a fitted effect of over 50% in size. Also: potency is read from the fitted curve at half-maximal effect. The conditions noted are these: Recombinant NS2B-NS3 protease, Ac-VKTGKR-AMC fluorescence; series mostly up to 100 µM. The method, boiled down: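 Enzyme (5, 30 or 60 nM final) first met test compounds for ~15 min. The AMC-tagged peptide Ac-VKTGKR-AMC followed at 30 microM. Fluorescence was then recorded at 25 min and scaled against no-enzyme and no-inhibitor wells.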

For assay [9], the system named is Zika virus NS2B-NS3 protease (linked construct). Kind of assay: 384 well plate NINDS Rhodamine confirmatory qHTS for Zika virus inhibitors (AID 1347164). Also: nearly all actives have a fitted effect of over 65% in size. Also: potency is read from the fitted curve at half-maximal effect. The conditions noted are these: rhodamine-110 peptide substrate fluorescence; series mostly up to 100 µM. A digest of the protocol: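 Compounds are incubated about 15 minutes with linked protease (5, 30 or 60 nM final). Rhodamine 110-tagged Ac-LKRR substrate (10 microM final) is added and fluorescence measured after 25 minutes.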

Assay [10] can be described thus: Vero cells viability qHTS for Zika virus inhibitors (AID 1347167). Conditions: cytotoxicity counter-screen (Zika); series mostly up to 45.9 µM. The method, boiled down:
(§2)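 Luminescent ATP readout (CellTiter Glo) after 30 min at 37 degrees C gives viability; cells in DMEM + 4% FBS were treated 24 to 48 hours with compound, following overnight attachment.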

Assay [11] can be described thus: HepG2 cells viability qHTS for Zika virus inhibitors (AID 1347168). The conditions noted are these: Zika counter-screen; series mostly up to 45.9 µM. A digest of the protocol:
as §2

A short description of assay [12]: Tertiary RLuc qRT-PCR qHTS assay for Zika virus inhibitors (AID 1347169). Also: nearly all actives have a fitted effect of over 55% in size. Also: potency is read from the fitted curve at half-maximal effect. The conditions noted are these: infected Vero cells, reporter luminescence, 48-72 h; series mostly up to 26.6 µM. The method, boiled down: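 Orthogonal cell-based infection assay using recombinant ZIKV-RLuc (Cambodian) in Vero cells; compound added prior to virus at MOI 1-2. Incubation lasts 48-72 hrs at 37 degrees C before live-cell Renilla substrate is added and luminescence measured.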
Background: Real-time PCR tracks product formation cycle by cycle.

Assay [13] can be described thus: ZIKV-mCherry secondary qHTS for Zika virus inhibitors (AID 1347158). Also: potency is read from the fitted curve at half-maximal effect. Conditions: Vero cells, ZIKV-mCherry infection imaging, 48-72 h; series mostly up to 49.2 µM. A digest of the protocol:
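This orthogonal imaging screen measured ZIKV-mCherry infection of Vero cells exposed to compound, MOI 1, 48-72 h. Percent infection came from segmented nuclei scored mCherry-positive above 3 SD of negative controls.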

For `C#CCN(Cc1cc2c(=O)[nH]c(C)nc2cc1Br)c1ccc(C(=O)NCc2cccnc2)cc1`, the Potency in assay [1] was 44.1 µM (active); in assay [2] it was 39.8 µM (active); in assay [4] it was 31.2 µM (active). Also, the Potency result in assay [3] was “inactive”.
Regarding `CCC(C(=O)O)c1ccc(N2Cc3ccccc3C2=O)cc1` (stereo not given), in assay [5], the Potency result is “inactive”.
With `CCCCCCOc1cc2c(cc1N(C)c1ncc(C(=O)O)cn1)C(C)(C)CCC2(C)C`, the Potency in [6] was 31.2 µM (active); in [7] it was 35 µM (active); in assay [1], 6.98 µM (active); in assay [2] it was 3.98 µM (active); in assay [3] it was 7.94 µM (active); in assay [4], 4.41 µM (active). Further, the Potency in assay [8] is 8.91 µM (active); in [9], 3.16 µM (active); in assay [12], 20.8 µM (active). Also, the compound was called inactive in [10] and in [11].
`CC1(C)CC2=C3C=CC4C5(C)CCC(O)C(C)(C)C5CCC4(C)C3(C)CCC2(C)C(O)C1` (stereo not given): the Potency in assay [1] was 13.6 µM (active); in assay [2], 15.8 µM (active); in [3], 8.91 µM (active); in [4], 10.8 µM (active). Besides, the Potency result in assay [13] is “inactive”. Also, the outcome in assay [10] and in assay [11] was inactive.
Turning to `CC1=C(C(=O)OCc2ccccc2)C(c2ccc(-c3ccccc3)cc2)NC(=O)N1CCCCCC(=O)O` (stereo not given), the Potency in assay [6] is 22.1 µM (active); in [7] it was 31.2 µM (active); in assay [1], 2.48 µM (active); in [2], 3.16 µM (active); in assay [3] it was 7.94 µM (active); in assay [4], 2.48 µM (active). Also, the Potency in assay [8] is 3.55 µM (active); in [9], 0.631 µM (active); in assay [12], 23.4 µM (active). Moreover, the result in assay [10] and in assay [11] was inactive.
With `OC/C=C/C=C/[C@H]1Cc2cc(O)cc(O)c2O1`, the Potency in [1] was 22.1 µM (active); in assay [2] it was 39.8 µM (active); in assay [4], 27.8 µM (active). In addition, the Potency result in [3] and in [12] was “inactive” each time.
For `CC(=O)O[C@H]1C(=O)[C@@]2(C)[C@H]([C@H](OC(=O)c3ccccc3)[C@]3(O)C[C@H](OC(=O)[C@H](O)[C@@H](NC(=O)c4ccccc4)c4ccccc4)C(C)=C1C3(C)C)[C@]1(OC(C)=O)CO[C@@H]1C[C@@H]2O`, the Potency result in [5], in [2] and in assay [3] was “inactive” throughout.
As to `CC1(C)CC[C@]2(C(=O)O[C@@H]3O[C@H](CO)[C@@H](O)[C@H](O)[C@H]3O)CC[C@]3(C)C(=CCC4[C@@]5(C)C[C@@H](O)[C@H](O)[C@@](C)(CO)C5CC[C@]43C)C2[C@@H]1O` (stereo not given in full), the Potency in assay [2] is 10 µM (active).
`O=C(Nc1ccc(S(=O)(=O)Nc2nccs2)cc1)C(c1ccccc1)c1ccccc1`: the Potency in assay [1] was 6.98 µM (active); in [2] it was 6.31 µM (active); in assay [3] it was 7.08 µM (active); in [4] it was 4.41 µM (active); in assay [9], 50.1 µM (active); in assay [12], 20.8 µM (active). Besides, the Potency result in [13] and in assay [8] was “inactive” throughout. Moreover, the compound was classed as inactive in [10] and in [11].
Regarding `CC(C)(C)Nc1nc2cc(Cl)c(Cl)cc2nc1S(C)(=O)=O`, the Potency entry in [1], in assay [3] and in assay [4] was “inactive” throughout. Further, the Potency was 89.1 µM (active) in assay [2] and 10.4 µM (active) in [12].
`O=C(O)c1ccccc1NCCc1ccccc1`: in assay [5], the Potency was 31.6 µM (active).
For the compound `CC(c1ncncc1F)C(O)(Cn1cncn1)c1ccc(F)cc1F` (stereo not given), the Potency result in assay [2] is “inactive”.
Turning to `COc1ccc(C(=O)C2CCN(CC(=O)N(Cc3nc4c(c(=O)[nH]3)COCC4)CC3CC3)CC2)cc1`, the Potency result in assay [1], in assay [2] and in assay [4] was “inactive” each time.
In the case of `N#CC(c1ccnc(OCc2ccc(CN3CCOCC3)cc2)n1)c1nc2ccccc2s1` (stereo not given), the Potency entry in assay [6] and in assay [7] was “inactive” in each case. Moreover, the Potency in assay [1] was 31.2 µM (active); in assay [2], 3.98 µM (active); in assay [3] it was 7.94 µM (active); in [4], 31.2 µM (active); in assay [9], 5.01 µM (active). The outcome in assay [10] and in [11] was inactive.
`CCc1c(-c2ccccc2)c(-c2ccccc2)nn1-c1ccccc1-c1cccc(OCC(=O)O)c1`: the Potency in assay [6] was 13.9 µM (active); in assay [7] it was 27.8 µM (active); in [1], 3.12 µM (active); in assay [2] it was 6.31 µM (active); in assay [3], 3.55 µM (active); in assay [4], 3.12 µM (active). Besides, the results for the Potency in assay [8] and in assay [9] were 3.98 µM (active) and 2.51 µM (active), respectively. The compound was classed as inactive in assay [10] and in [11].
On to `O=C(O)c1c(O)c(-c2ccccc2)nc2ccccc12`, for which the Potency entry in assay [5] was “inactive”.
On to `COc1ccc(Cl)c(Nc2nc3ccccc3nc2NS(=O)(=O)c2cccc(NC(=O)C(C)(C)N)c2)c1`, for which the Potency in [1] is 5.55 µM (active); in [13], 15.8 µM (active); in [2], 7.94 µM (active); in [3], 5.01 µM (active); in assay [4], 5.55 µM (active); in [8], 2.51 µM (active). The results for the Potency in [9] and in assay [12] were 3.98 µM (active) and 14.7 µM (active), respectively. In addition, the outcome in assay [10] and in assay [11] was inactive.
`C=C1CCC2C(C)(C)C(O)CCC2(C)C1CCC(C)CCO` (stereo not given): the Potency in assay [2] was 7.08 µM (active).
For `O=C(N/N=C/c1ccc(O)c(O)c1)c1cc2ccccc2cc1O`, the Potency result in [6] was “inactive”. Further, the Potency in assay [1] was 2.32 µM (active); in assay [3], 5.01 µM (active); in assay [4], 6.55 µM (active); in assay [8], 50.1 µM (active); in assay [9], 0.447 µM (active); in assay [12], 6.18 µM (active). Also, the result in assay [10] and in assay [11] was inactive.
For `Cc1ccc(C(=O)Nc2noc3ccccc23)cc1`, the Potency result in [2] is “inactive”.
As to `C=CC/C=C\C/C=C\CCCCCCCc1cccc(O)c1C(=O)O`, the Potency was 10.9 µM (active) in assay [6]; 6.85 µM (active) in [7]; 4.32 µM (active) in [1]; 8.91 µM (active) in [2]; 3.98 µM (active) in assay [3]; 2.73 µM (active) in [4]. For the same compound, the Potency in [8] is 44.7 µM (active). The Potency entry in [9] and in assay [12] was “inactive” each time. The result in assay [10] and in [11] was inactive.
